This is an account of results in paper PMC7862700, “An all-to-all approach to the identification of sequence-specific readers for epigenetic DNA modifications on cytosine”.

Holding throughout (assay): DAPPL (digital affinity profiling via proximity ligation, sequencing); 10 mM Tris-HCl pH 7.5, 50 mM NaCl, 1 mM DTT, 4% glycerol, room temperature, 30 min; GST-TFs on glutathione beads, 16-mer random dsDNA library, 0.1% formaldehyde crosslink after washing; high values mean tight binding
Common to all, as to settings: protein: recombinant; tags: N-terminal GST; dsDNA, one strand shown

One experiment concerns the target T1, FLI1 (Homo sapiens, UniProt Q01543 1-452).
T1 sequence: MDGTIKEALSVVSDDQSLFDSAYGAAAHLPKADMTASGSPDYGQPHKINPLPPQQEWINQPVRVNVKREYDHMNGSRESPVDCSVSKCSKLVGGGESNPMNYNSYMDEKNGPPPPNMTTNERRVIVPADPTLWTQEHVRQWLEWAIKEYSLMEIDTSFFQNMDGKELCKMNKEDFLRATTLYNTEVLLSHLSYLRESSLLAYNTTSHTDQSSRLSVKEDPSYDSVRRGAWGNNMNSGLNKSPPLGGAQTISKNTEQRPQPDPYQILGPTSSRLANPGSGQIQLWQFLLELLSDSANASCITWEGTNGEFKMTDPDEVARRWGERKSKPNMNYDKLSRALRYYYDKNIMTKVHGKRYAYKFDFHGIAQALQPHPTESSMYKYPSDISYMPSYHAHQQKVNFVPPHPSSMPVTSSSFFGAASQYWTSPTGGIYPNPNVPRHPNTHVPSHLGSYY
An outline of the steps: (§1)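 Binding signal is each hexamer's read frequency for a factor divided by its frequency in the tag-only sample. The factors were GST-fused human transcription factors from yeast, captured on glutathione beads, DNA-barcoded and pooled with that sample. Pools were incubated with 200 nmole of a random double-stranded 16-mer DNA library in Tris/NaCl/DTT/glycerol buffer at room temperature for 30 min, then washed, crosslinked with 0.1% formaldehyde, proximity-ligated with BsaI/T4 ligase (1 h, 37 °C), PCR-amplified and sequenced on an Illumina NextSeq500.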

A further experiment has as its target T2, ELK1 (Homo sapiens, UniProt P19419 1-428).
T2 sequence: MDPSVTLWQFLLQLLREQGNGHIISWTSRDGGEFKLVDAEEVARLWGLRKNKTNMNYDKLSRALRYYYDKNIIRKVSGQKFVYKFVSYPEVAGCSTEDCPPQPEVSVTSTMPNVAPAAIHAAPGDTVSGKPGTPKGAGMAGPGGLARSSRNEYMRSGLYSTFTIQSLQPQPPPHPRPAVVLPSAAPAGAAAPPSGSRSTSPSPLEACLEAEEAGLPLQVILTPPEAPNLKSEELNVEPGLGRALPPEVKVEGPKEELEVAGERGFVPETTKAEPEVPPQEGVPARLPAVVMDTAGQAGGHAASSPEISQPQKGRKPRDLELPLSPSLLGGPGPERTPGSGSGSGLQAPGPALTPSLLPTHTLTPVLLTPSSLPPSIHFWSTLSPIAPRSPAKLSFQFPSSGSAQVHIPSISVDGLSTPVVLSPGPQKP
An outline of the steps: as §1

The target of a further experiment is T3, GABPA (Homo sapiens, UniProt Q06546 1-454).
T3 sequence: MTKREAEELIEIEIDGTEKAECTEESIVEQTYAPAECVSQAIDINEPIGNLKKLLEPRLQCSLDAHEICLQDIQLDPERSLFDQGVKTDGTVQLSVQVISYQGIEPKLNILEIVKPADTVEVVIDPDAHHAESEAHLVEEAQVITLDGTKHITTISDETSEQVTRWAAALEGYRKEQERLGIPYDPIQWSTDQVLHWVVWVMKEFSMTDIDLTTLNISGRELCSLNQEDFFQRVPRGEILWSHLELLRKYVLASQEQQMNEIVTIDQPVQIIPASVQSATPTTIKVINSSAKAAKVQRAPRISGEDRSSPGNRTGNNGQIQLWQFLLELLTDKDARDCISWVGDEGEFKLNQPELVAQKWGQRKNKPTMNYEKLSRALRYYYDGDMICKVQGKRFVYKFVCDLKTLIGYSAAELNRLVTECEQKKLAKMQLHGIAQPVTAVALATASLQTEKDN
A digest of the protocol: as §1

The target in the next experiment is T4, ERG (Homo sapiens, UniProt P11308 1-479).
T4 sequence: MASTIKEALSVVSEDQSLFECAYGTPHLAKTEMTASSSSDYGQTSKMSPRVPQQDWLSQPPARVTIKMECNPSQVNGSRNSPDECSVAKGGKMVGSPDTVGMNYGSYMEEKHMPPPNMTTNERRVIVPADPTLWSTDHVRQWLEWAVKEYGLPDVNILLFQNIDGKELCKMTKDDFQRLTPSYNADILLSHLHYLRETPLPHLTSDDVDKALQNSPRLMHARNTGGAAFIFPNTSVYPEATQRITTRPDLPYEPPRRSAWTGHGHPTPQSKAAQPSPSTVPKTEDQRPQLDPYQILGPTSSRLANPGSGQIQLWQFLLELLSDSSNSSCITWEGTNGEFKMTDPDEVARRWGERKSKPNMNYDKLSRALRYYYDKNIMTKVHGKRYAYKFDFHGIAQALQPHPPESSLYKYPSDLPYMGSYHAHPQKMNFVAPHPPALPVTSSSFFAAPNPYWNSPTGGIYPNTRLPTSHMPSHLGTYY
An outline of the steps: as §1

The target of another experiment is ELF1 (Homo sapiens, UniProt P32519 1-619). A digest of the protocol:
as §1

For another experiment, the target named is T5, EHF (Homo sapiens, UniProt Q9NZC4 1-300).
T5 sequence: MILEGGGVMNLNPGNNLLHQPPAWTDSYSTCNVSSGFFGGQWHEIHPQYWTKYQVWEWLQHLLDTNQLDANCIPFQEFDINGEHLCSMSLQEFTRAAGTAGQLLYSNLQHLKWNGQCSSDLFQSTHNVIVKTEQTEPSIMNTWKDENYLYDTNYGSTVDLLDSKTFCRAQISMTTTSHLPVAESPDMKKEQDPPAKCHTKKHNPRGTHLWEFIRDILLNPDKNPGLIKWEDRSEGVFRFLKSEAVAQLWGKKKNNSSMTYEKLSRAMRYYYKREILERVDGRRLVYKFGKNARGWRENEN
An outline of the steps:
as §1

Another experiment deals with SPI1 (Homo sapiens, UniProt P17947 1-270). An outline of the steps: as §1
For the next experiment, the target named is SPIB (Homo sapiens, UniProt Q01892 1-262). A digest of the protocol:
as §1

In a further experiment the target is T6, ELK3 (Homo sapiens, UniProt P41970 1-407).
T6 sequence: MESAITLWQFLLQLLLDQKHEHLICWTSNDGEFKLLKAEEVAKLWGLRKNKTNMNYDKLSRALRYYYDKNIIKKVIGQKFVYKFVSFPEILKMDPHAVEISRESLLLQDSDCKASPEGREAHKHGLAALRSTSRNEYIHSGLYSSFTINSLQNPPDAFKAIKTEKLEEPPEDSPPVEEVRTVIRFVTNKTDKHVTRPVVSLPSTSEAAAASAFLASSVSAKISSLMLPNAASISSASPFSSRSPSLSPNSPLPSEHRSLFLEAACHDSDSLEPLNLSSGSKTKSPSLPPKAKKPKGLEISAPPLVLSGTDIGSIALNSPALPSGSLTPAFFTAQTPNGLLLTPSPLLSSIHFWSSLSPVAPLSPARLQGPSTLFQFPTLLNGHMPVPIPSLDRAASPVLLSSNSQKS
An outline of the steps: as §1

SPIB, sequence (Q01892 whole entry): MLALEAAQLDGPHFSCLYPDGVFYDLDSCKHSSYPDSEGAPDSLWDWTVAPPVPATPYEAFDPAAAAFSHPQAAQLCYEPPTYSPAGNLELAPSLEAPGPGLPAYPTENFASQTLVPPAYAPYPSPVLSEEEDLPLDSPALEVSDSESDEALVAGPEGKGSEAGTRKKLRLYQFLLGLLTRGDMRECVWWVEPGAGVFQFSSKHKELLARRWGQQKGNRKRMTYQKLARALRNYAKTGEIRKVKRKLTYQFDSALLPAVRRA
ELF1, sequence (P32519 whole entry): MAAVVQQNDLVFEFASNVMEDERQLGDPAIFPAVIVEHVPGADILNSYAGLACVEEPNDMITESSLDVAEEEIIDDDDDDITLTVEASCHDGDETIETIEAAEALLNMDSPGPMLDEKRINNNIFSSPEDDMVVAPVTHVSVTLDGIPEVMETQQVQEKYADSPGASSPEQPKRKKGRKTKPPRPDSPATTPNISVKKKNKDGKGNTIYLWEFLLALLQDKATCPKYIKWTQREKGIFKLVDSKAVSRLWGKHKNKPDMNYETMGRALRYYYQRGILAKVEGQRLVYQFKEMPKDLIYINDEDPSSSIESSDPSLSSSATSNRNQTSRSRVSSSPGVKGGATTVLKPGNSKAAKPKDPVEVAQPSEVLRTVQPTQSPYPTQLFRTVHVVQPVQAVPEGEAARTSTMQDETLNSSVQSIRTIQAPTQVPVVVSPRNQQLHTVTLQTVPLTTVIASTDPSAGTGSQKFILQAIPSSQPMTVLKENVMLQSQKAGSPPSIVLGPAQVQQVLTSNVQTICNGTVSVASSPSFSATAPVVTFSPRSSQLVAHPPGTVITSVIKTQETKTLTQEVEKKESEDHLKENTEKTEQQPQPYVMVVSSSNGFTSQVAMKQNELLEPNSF

Consider CCGCCT, for which the binding signal was 1.68 fold enrichment (6-mer frequency, TF over GST control) with FLI1; 1.55 fold enrichment (6-mer frequency, TF over GST control) with ELK1; 1.55 fold enrichment (6-mer frequency, TF over GST control) with GABPA; 1.55 fold enrichment (6-mer frequency, TF over GST control) in the experiment with ERG; 1.66 fold enrichment (6-mer frequency, TF over GST control) with ELF1; 1.67 fold enrichment (6-mer frequency, TF over GST control) with EHF. Also, the binding signal was 1.5 fold enrichment (6-mer frequency, TF over GST control) with SPI1; 1.63 fold enrichment (6-mer frequency, TF over GST control) with SPIB; 1.82 fold enrichment (6-mer frequency, TF over GST control) in the experiment with ELK3.
On to GTTGCT, for which the binding signal with FLI1 is 1.34 fold enrichment (6-mer frequency, TF over GST control); with ELK1, 1.26 fold enrichment (6-mer frequency, TF over GST control); in the experiment with GABPA, 1.25 fold enrichment (6-mer frequency, TF over GST control); with ERG, 1.3 fold enrichment (6-mer frequency, TF over GST control); with ELF1 it was 1.31 fold enrichment (6-mer frequency, TF over GST control); with EHF it was 1.35 fold enrichment (6-mer frequency, TF over GST control). Also, the binding signal is 1.34 fold enrichment (6-mer frequency, TF over GST control) in the experiment with SPI1; 1.28 fold enrichment (6-mer frequency, TF over GST control) with SPIB; 1.25 fold enrichment (6-mer frequency, TF over GST control) with ELK3.
For TAAACG, the binding signal with FLI1 is 1.17 fold enrichment (6-mer frequency, TF over GST control); with ELK1, 1.09 fold enrichment (6-mer frequency, TF over GST control); in the experiment with GABPA, 1.15 fold enrichment (6-mer frequency, TF over GST control); with ERG it was 1.09 fold enrichment (6-mer frequency, TF over GST control); in the experiment with ELF1, 1.11 fold enrichment (6-mer frequency, TF over GST control); with EHF it was 1.17 fold enrichment (6-mer frequency, TF over GST control). The binding signal was 1.13 fold enrichment (6-mer frequency, TF over GST control) with SPI1; 1.19 fold enrichment (6-mer frequency, TF over GST control) with SPIB; 1.13 fold enrichment (6-mer frequency, TF over GST control) with ELK3.
Consider CTGGTA, for which the binding signal was 1.3 fold enrichment (6-mer frequency, TF over GST control) in the experiment with FLI1; 1.34 fold enrichment (6-mer frequency, TF over GST control) with ELK1; 1.29 fold enrichment (6-mer frequency, TF over GST control) with GABPA; 1.4 fold enrichment (6-mer frequency, TF over GST control) in the experiment with ERG; 1.38 fold enrichment (6-mer frequency, TF over GST control) in the experiment with ELF1; 1.4 fold enrichment (6-mer frequency, TF over GST control) with EHF. In addition, the binding signal in the experiment with SPI1 was 1.33 fold enrichment (6-mer frequency, TF over GST control); with SPIB it was 1.4 fold enrichment (6-mer frequency, TF over GST control); with ELK3 it was 1.35 fold enrichment (6-mer frequency, TF over GST control).
On to CTTTGC, for which the binding signal in the experiment with FLI1 is 1.4 fold enrichment (6-mer frequency, TF over GST control); with ELK1, 1.29 fold enrichment (6-mer frequency, TF over GST control); with GABPA, 1.39 fold enrichment (6-mer frequency, TF over GST control); with ERG, 1.46 fold enrichment (6-mer frequency, TF over GST control); with ELF1 it was 1.32 fold enrichment (6-mer frequency, TF over GST control); with EHF, 1.32 fold enrichment (6-mer frequency, TF over GST control). Also, the binding signal with SPI1 is 1.21 fold enrichment (6-mer frequency, TF over GST control); with SPIB, 1.32 fold enrichment (6-mer frequency, TF over GST control); with ELK3, 1.33 fold enrichment (6-mer frequency, TF over GST control).
Take GCTTCA: the binding signal is 1.35 fold enrichment (6-mer frequency, TF over GST control) in the experiment with FLI1; 1.39 fold enrichment (6-mer frequency, TF over GST control) in the experiment with ELK1; 1.28 fold enrichment (6-mer frequency, TF over GST control) with GABPA; 1.34 fold enrichment (6-mer frequency, TF over GST control) in the experiment with ERG; 1.33 fold enrichment (6-mer frequency, TF over GST control) with ELF1; 1.4 fold enrichment (6-mer frequency, TF over GST control) with EHF. In addition, the binding signal is 1.24 fold enrichment (6-mer frequency, TF over GST control) with SPI1; 1.31 fold enrichment (6-mer frequency, TF over GST control) with SPIB; 1.27 fold enrichment (6-mer frequency, TF over GST control) with ELK3.
With TTACAT, the binding signal was 1.3 fold enrichment (6-mer frequency, TF over GST control) with FLI1; 1.27 fold enrichment (6-mer frequency, TF over GST control) in the experiment with ELK1; 1.38 fold enrichment (6-mer frequency, TF over GST control) in the experiment with GABPA; 1.31 fold enrichment (6-mer frequency, TF over GST control) with ERG; 1.31 fold enrichment (6-mer frequency, TF over GST control) with ELF1; 1.43 fold enrichment (6-mer frequency, TF over GST control) with EHF. Also, the binding signal was 1.3 fold enrichment (6-mer frequency, TF over GST control) with SPI1; 1.3 fold enrichment (6-mer frequency, TF over GST control) in the experiment with SPIB; 1.36 fold enrichment (6-mer frequency, TF over GST control) with ELK3.
